Measurements taken from PubChem BioAssay (NCATS).
Several values for one entry are separate records, joined by “and”; a condition that tells them apart may be missing. Equal entries are not always repeated. Results filed as inconclusive are left out. Activity calls are given as the source filed them. Unless noted, calls come from the whole dose curve; as a rule, active = well fitted curve in the direction sought with a large enough effect; inconclusive = small, poorly fitted or top-dose-only effect, or another doubt; inactive = no such curve, though single readings can be large; an effect the other way counts as inactive or inconclusive.

Columns and labels:
[1] = Primary qHTS for inhibitors of nuclear receptor binding SET domain protein 2 (NSD2) in an isogenic RCH-ACV NSD2 p.E1099K mutant (9B) (AID 1645876); note: nearly all actives have a fitted effect of over 70% in size; note: potency is the fitted concentration of half-maximal effect
[2] = Primary qHTS for inhibitors of nuclear receptor binding SET domain protein 2 (NSD2) in an RCH-ACV wild type WT cells (2C) (AID 1645877); note: nearly all actives have a fitted effect of over 70% in size; note: potency is the fitted concentration of half-maximal effect
[3] = target: Glutathione peroxidase 1 (Homo sapiens) (UniProt P07203); experiment: Primary qHTS Assay for Inhibitors of Recombinant Selenoprotein Glutathione Peroxidase 1 (GPX1) (AID 1845191); note: nearly all actives have a fitted effect of over 65% in size
Glutathione peroxidase 1 (Homo sapiens), sequence (P07203 whole entry, looked up): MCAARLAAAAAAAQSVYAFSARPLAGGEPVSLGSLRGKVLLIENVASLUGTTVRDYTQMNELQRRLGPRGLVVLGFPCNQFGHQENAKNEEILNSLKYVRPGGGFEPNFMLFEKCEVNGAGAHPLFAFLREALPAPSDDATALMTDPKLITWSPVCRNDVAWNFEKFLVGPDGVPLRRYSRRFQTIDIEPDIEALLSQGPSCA
Outline: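 NADPH consumption tracked by fluorescence at 340/450 nm between t=0 and t=15 min, room temperature. Final mix: 10 nM GPX1, 100 nM glutathione reductase, 1 mM GSH, 0.5 mM NADPH, 0.5 mM cumene hydroperoxide, 0.01% BSA; 30 min compound–enzyme preincubation.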

[4] = target: Phospholipid hydroperoxide glutathione peroxidase GPX4 (Homo sapiens) (UniProt P36969); experiment: Primary qHTS Assay for Inhibitors of Recombinant Selenoprotein Glutathione Peroxidase 4 (GPX4) (AID 1845192); settings: outcome: dose series up to 50 µM unless noted; note: % is set by controls: 0 for no effect and ±100 for the full control effect; nearly all actives have a fitted effect of over 65% in size
Phospholipid hydroperoxide glutathione peroxidase GPX4 (Homo sapiens), sequence (P36969 whole entry, looked up): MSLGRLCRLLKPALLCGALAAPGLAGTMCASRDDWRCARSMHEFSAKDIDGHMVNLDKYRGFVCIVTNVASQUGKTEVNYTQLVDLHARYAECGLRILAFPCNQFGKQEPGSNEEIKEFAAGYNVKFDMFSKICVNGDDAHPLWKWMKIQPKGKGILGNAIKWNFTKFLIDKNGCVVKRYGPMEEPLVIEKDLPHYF
Outline: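 NADPH consumption followed by fluorescence at 340/450 nm, t=0 and after 15 min at room temperature. Reaction started with cumene hydroperoxide (0.5 mM final) after 30 min compound–GPX4 preincubation; final 200 nM GPX4, 100 nM GR, 1 mM GSH, 0.5 mM NADPH.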

[5] = qHTS drug screen for cell cycle checkpoint inhibitors in PARPi-resistant BRCA-mutant ovarian cancer cell lines. (AID 1963452; calls by dose curve); settings: PEO1/OlaR viability, CellTiter-Glo luminescence, 96 h, stronger effect = lower value
Outline: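 PEO1, PEO4 and PEO1/OlaR ovarian cancer cells, 600 per well, exposed 96 h at 37C to a dilution series. Viability read by CellTiter-Glo luminescence, normalized to DMSO and empty wells; activity summarized as Z-AUC.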

[6] = AP1 Signaling Pathway (AID 357; active = well fitted curve in either direction with a large enough effect, not every such curve was filed as active;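 note: ME-180 reporter cells stimulated with EGF at its EC50 level; % is set by controls: 0 for no effect and ±100 for the full control effect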); settings: ME-180 AP-1-bla reporter, EGF-induced, beta-lactamase ratio, 5 h; at 7.69 µM (top of the series) unless noted
Outline: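 Read-out was the 460nm/530nm emission ratio (excitation 405nm) after CCF4 loading for 2.5 hours at room temperature. Cells carried an AP-1-driven beta-lactamase reporter, were stimulated with EC50 EGF plus compound for 5 hours, and AC50 values came from titrations.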

[7] = NFAT Signaling Pathway (AID 444; active = well fitted curve in either direction with a large enough effect, not every such curve was filed as active;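 note: carbachol stimulus at about its EC50 of 1 µM final; % is set by controls: 0 for no effect and ±100 for the full control effect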); settings: Jurkat NFAT-bla M1, carbachol, beta-lactamase ratio, 5 h; at 7.69 µM (top of the series) unless noted
Outline: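 Read-out: CCF4 FRET ratio (460 nm/530 nm) after 1 h RT dye loading, used for %activity and AC50 from titration series. Cells: Jurkat NFAT-β-lactamase/M1 line, treated with compound plus 1 uM carbachol for 5 h, 37 °C.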

[8] = Stat Signaling Pathway (AID 446; active = well fitted curve in either direction with a large enough effect, not every such curve was filed as active;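 note: ME-180 cervical cancer cells given 40 pM IL-6 alongside compound; SIE-controlled beta-lactamase reporter measured as 460/530 nm FRET emission ratio; % is set by controls: 0 for no effect and ±100 for the full control effect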); settings: ME-180 (cervical carcinoma) SIE beta-lactamase reporter, IL-6 stimulated, 5 h; at 7.69 µM (top of the series) unless noted
Outline: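 Emission at 460 and 530 nm (excitation 405 nm) reports SIE-controlled beta-lactamase in ME-180 cells. Cells received compound with 40 pM IL-6 for 5 hrs at 37 C; data scaled between 300 pM IL-6 and 125 nM JAK-inhibitor controls.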

[9] = target: Glucocorticoid receptor (Homo sapiens) (UniProt P04150); experiment: GR-EFC Redistribution (AID 451; calls by dose curve; note: potency is the fitted concentration of half-maximal effect); settings: CHO-K1 GR-EFC translocation, beta-gal luminescence, 2 h
Glucocorticoid receptor (Homo sapiens), sequence (P04150 whole entry, looked up, the tested form may be a part): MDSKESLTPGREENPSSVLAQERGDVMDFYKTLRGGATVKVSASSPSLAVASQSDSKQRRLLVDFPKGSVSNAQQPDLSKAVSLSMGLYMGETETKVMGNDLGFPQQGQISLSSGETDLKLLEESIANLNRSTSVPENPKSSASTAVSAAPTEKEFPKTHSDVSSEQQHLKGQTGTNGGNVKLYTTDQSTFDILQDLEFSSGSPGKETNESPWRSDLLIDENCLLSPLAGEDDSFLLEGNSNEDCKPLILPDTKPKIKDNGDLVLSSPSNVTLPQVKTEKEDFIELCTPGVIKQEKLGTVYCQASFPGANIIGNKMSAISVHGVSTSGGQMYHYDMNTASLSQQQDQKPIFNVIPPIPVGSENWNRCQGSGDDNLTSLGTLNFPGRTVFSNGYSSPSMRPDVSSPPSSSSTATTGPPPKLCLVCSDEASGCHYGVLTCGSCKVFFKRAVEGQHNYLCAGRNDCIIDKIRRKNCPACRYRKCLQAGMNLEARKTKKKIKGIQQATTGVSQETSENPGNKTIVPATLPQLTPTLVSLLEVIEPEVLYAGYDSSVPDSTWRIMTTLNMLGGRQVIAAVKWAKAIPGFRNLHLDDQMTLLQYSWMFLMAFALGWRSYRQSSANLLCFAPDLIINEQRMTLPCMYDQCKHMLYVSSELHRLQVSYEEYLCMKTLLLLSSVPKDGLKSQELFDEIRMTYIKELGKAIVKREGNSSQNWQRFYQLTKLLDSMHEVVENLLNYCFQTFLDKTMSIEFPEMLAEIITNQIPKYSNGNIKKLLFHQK
Outline: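 Translocation of GR-ED fusion to nuclear EA restores b-gal, read by luminescence after 1 h room-temperature detection. Engineered CHO-K1 biosensor cells, 1,000/well, exposed 2 h at 37 C to titrations up to 46 uM final.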

[10] = target: Mitogen-activated protein kinase 10 (Mus musculus) (UniProt Q61831); experiment: JNK3 AlphaScreen Assay (AID 530; active = well fitted curve in either direction with a large enough effect, not every such curve was filed as active;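 note: kinase came from lysate of stimulated human HepG2 cells; signal reports phosphorylation of biotinylated GST-cJun 1-79 at Ser73 with 10 µM ATP; % is set by controls: 0 for no effect and ±100 for the full control effect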)
Outline: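 Kinase buffer: 20 mM Tris-HCl pH 7.6, 10 mM MgCl2, 1 mM DTT, 0.1 mM Na3VO4, 0.01% Tween-20; ATP 10 uM. Substrate biotin-GST-cJun(1-79), enzyme from activated HepG2 lysates. Detection by Ser73 phospho-antibody AlphaScreen.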

[11] = target: 3',5'-cyclic-AMP phosphodiesterase 4B (Homo sapiens) (UniProt Q07343); experiment: qHTS Assay for Inhibitors of PDE-IV (AID 607; active = well fitted activation curve with a large enough effect in the main read-out, with a control signal flat, not every such curve was filed as active; note: % of control where 0% means no effect)
3',5'-cyclic-AMP phosphodiesterase 4B (Homo sapiens), sequence (Q07343 whole entry, looked up): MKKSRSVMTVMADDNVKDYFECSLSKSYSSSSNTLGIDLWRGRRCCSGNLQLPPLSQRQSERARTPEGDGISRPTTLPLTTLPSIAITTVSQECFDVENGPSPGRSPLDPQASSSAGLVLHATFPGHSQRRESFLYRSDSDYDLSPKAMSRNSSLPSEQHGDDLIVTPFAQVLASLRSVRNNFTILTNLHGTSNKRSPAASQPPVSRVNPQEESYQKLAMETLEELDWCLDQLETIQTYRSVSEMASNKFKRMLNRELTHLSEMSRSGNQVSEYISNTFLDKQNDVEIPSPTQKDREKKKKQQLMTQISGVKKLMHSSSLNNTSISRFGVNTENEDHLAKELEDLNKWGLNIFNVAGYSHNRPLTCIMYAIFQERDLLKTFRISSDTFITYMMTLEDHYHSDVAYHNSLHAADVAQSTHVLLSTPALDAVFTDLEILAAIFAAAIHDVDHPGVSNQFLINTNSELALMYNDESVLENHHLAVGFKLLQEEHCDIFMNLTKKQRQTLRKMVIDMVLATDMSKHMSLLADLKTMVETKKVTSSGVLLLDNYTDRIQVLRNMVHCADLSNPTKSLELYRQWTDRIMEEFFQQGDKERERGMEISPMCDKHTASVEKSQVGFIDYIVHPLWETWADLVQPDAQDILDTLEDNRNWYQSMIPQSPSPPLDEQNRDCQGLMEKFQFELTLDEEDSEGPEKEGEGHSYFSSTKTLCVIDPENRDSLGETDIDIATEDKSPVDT
Outline: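 The readout is membrane depolarisation from a cAMP-sensing CNG channel, detected with a potential dye at ex 535/em 590. Cells were HEK293-derived (endogenous PDE-IV) at 1000 cells/well, titrated up to 22.9 uM final.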

[12] = measured here: PEO1 parental Z-AUC

For `Cn1ncc(NC(=O)c2nc(-c3c(F)cccc3F)sc2N)c1N1CC[C@@H](N)[C@H](F)CC1`, the Potency [1] was “inactive”, the Potency [2] was “inactive” and the Potency [3] was “inactive”. The Potency [4] was “inactive”, the Z-AUC [5] was 0.883 (inactive) and the Z-AUC [5, 12] was 0.956. The Z-AUC ([5]; measured here: PEO4 Z-AUC) was 0.537.

With `CN1CCN(C(=O)c2ccc(-c3ccc4c(C=O)c(O)ccc4c3)s2)CC1` the Potency [1] was “inactive”, the Potency [2] was “inactive” and the Potency [3] was “inactive”. For the same compound, the Z-AUC [5] was 1.23 (inactive), the Z-AUC [5, 12] was 0.551 and the Z-AUC ([5]; measured here: PEO4 Z-AUC) was 0.471.

In the case of `Nc1nc(OC(c2ccc(-c3cccc(F)c3)cc2)C(F)(F)F)cc(-c2ccc(C[C@H](N)C(=O)O)cc2)n1` (some centres not stated), the Potency [3] is reported as “inactive”, the Potency [4] is reported as “inactive” and the Z-AUC [5] is reported as -0.825 (inactive). It also gave a Z-AUC [5, 12] of -0.615 and a Z-AUC ([5]; measured here: PEO4 Z-AUC) of -0.247.

In the case of `COc1ccc2c(c1)c(CC(=O)O)c(C)n2Cc1ccc(F)cc1`, the activity change, negative = inhibition [6] is reported as 1.56% [at 38 µM] (inactive), the activity change, negative = inhibition [7] is reported as 6.06% [at 38 µM] (inactive) and the activity, negative = inhibition [8] is reported as 11.9% [at 38 µM] (inactive). The Potency [9] was > 46000 nM (inactive), the outcome [10] was “inactive” and the Potency [11] was “inactive”.

For `CC(=O)N1c2ccc(-c3ccc(C(=O)O)cc3)cc2[C@H](Nc2ccc(Cl)cc2)C[C@@H]1C`, the Potency [1] was 93.4 nM (active), the Potency [2] was 93.4 nM (active) and the Potency [3] was “inactive”. For the same compound, the Z-AUC [5] was -0.689 (inactive), the Z-AUC [5, 12] was -0.385 and the Z-AUC ([5]; measured here: PEO4 Z-AUC) was -0.741.

For `COc1ccccc1C(=O)Nc1cc2c(cc1N1CCCCC1)n(C)c(=O)n2C`, the Potency [1] was “inactive”, the Potency [2] was “inactive” and the Potency [3] was “inactive”. The Potency [4] was “inactive”, the Z-AUC [5] was 1.08 (inactive) and the Z-AUC [5, 12] was 0.729. The Z-AUC ([5]; measured here: PEO4 Z-AUC) was 0.646.

With `COc1cccc(-c2c(C)n(Cc3c(F)cccc3C(F)(F)F)c(=O)n(C[C@H](NCCCC(=O)O)c3ccccc3)c2=O)c1F` the Potency [1] was “inactive”, the Potency [2] was “inactive” and the Potency [3] was “inactive”. For the same compound, the Potency [4] was “inactive”, the Z-AUC [5] was 1.28 (inactive) and 1.27 (inactive) and the Z-AUC [5, 12] was 0.714 and 0.439. For the same compound, the Z-AUC ([5]; measured here: PEO4 Z-AUC) was 0.863 and 0.647.

In the case of `Cc1ccc(-c2nc(N)nc3c2nnn3Cc2cccc(CO[C@H]3CCOC3)n2)o1`, the Potency [1] is reported as “inactive”, the Potency [2] is reported as “inactive” and the Potency [3] is reported as “inactive”. For the same compound, the Z-AUC [5] was -1.33 (inactive), the Z-AUC [5, 12] was -0.982 and the Z-AUC ([5]; measured here: PEO4 Z-AUC) was -1.11.

With `Nc1nccc2c1ncn2[C@@H]1C=C(CO)[C@@H](O)[C@H]1O` the Potency [1] was 209 nM (active), the Potency [2] was 148 nM (active) and the Potency [3] was “inactive”. For the same compound, the Potency [4] was “inactive”, the Z-AUC [5] was -0.397 (inactive) and the Z-AUC [5, 12] was -0.938. For the same compound, the Z-AUC ([5]; measured here: PEO4 Z-AUC) was -1.07.
